Laboratory results reported in PubChem BioAssay (NCATS).
Results filed as inconclusive are left out. Where a call stands in place of a potency, no number is given. Activity calls are given as the source filed them. Calls follow the shape of the dose curve; as a rule, active = well fitted inhibition curve with a large enough effect; inconclusive = small, poorly fitted or top-dose-only effect; inactive = no such curve, though single readings can be large or run the other way.

What follows are compounds tested against Glutaminase kidney isoform, mitochondrial (Homo sapiens) (UniProt O94925) (assay: qHTS for Inhibitors of Glutaminase (GLS): LOPAC Validation (AID 624146; also: nearly all actives have a fitted effect of over 60% in size)). Settings: glutaminase enzyme activity inhibition; series mostly up to 46.1 µM.
Excerpt: Glutaminase (GLS) catalyzes the hydrolysis of glutamine into glutamate and ammonia. It plays a critical role in glutaminolysis, which is an important energy source for proliferating cells. It was shown that c-Myc, an oncogenic transcription factor known to regulate microRNAs and to stimulate cell proliferation, increases glutamine metabolism by stimulating the expression of GLS via direct suppression of miR23a and miR23b.
GLS is also thought to play a pathogenic role on HAD using a human HIV-1 infected macrophage system. […] GLS inhibition limits glutamate release and provides neuroprotection against HIV-1 infected macrophages.
The overall goal of this project is to identify small molecule inhibitors of GLS through quantitative high throughput screening (qHTS) of the MLSMR. A validated potent and selective inhibitor can be used as a tool molecule to further study the pharmacology of its target as well as explore its potential therapeutic application in cancer and inflammatory neurological disorders, such as HIV1-associated dementia (HAD) and multiple sclerosis.
NIH Chemical Genomics Center [NCGC]
NIH Molecular Libraries Probe Centers Network [MLPCN]
Assay Submitter (PI): Barbara S. Slusher, Johns Hopkins University
Three 3 uL of hKGA is dispensed into black well 1536-well plates in 45 mM KH2PO4 (pH 8.2), 0.02% Tween-20. Then 23 nL of compounds are added through pin tool transfer. To this, 1 uL of 1mM L-Glutamine and 1 uL of a solution of L-Glutamateoxidase, HRP, Amplex red are added. Plate is centrifuged for 25 sec before an initial fluorescence read is obtained on the ViewLux, after 30 min of RT incubation, the final read is taken on the ViewLux.
Potency is read from the fitted curve at half-maximal effect.

Sequence of Glutaminase kidney isoform, mitochondrial (Homo sapiens) (O94925 whole entry, looked up, canonical isoform): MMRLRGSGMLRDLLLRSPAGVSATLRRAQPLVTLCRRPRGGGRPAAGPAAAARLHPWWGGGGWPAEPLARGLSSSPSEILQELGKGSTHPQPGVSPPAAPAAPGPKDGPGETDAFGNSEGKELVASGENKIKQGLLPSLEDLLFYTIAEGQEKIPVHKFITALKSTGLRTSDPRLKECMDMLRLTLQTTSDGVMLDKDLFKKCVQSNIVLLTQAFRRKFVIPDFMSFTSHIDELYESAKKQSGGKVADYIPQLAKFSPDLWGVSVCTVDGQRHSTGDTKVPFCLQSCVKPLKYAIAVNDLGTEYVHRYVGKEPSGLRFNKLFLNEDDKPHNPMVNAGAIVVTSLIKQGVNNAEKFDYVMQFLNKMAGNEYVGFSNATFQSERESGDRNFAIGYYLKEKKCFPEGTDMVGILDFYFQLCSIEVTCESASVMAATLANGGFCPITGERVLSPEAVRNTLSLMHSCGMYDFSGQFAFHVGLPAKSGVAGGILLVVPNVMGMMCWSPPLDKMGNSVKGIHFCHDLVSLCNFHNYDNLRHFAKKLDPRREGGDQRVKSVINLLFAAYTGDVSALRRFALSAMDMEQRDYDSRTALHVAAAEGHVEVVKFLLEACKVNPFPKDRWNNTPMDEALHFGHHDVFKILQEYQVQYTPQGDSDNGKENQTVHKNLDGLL

Compound | Potency
COc1ccc2c(c1OC)C(=O)O[C@H]2[C@@H]1c2cc3c(cc2CCN1C)OCO3 | inactive
CC(C)(C)NCC(O)c1ccccc1Cl (stereo not given) | inactive
Cc1ncsc1CCCl | inactive
O=C(CCCN1CCC2(CC1)C(=O)NCN2c1ccccc1)c1ccc(F)cc1 | inactive
O=c1[nH]oc2c1CCNC2 | inactive
NCCc1ccc(O)cc1 | inactive
CC(NC(C)(C)C)C(=O)c1cccc(Cl)c1 (stereo not given) | inactive
O=C(O)CCCc1ccc(N(CCCl)CCCl)cc1 | inactive
CC(C)N(CCC(C(N)=O)(c1ccccc1)c1ccccn1)C(C)C (stereo not given) | inactive
CC(C)c1cccc(C(C)C)c1O | 4.47 µM (active)
C=C(C)[C@H]1CN[C@H](C(=O)O)[C@H]1CC(=O)O | inactive
O=P1(N(CCCl)CCCl)NCCCO1 (stereo not given) | inactive
CCCCC/C=C\C/C=C\C/C=C\C/C=C\CCCC(=O)NCC(=O)O | inactive
CN1C(=O)CCS(=O)(=O)C1c1ccc(Cl)cc1 (stereo not given) | inactive
CCC1(c2ccc(N)cc2)CCC(=O)NC1=O (stereo not given) | inactive
